Data from PubChem BioAssay AID1159580 (chemical genetic matrix, 2015).
About 2,000 (36%) of roughly 5,500 compounds were called active. Roughly 18% stayed inconclusive and do not appear here. No stated cut-off is given here; in the data, active means normalized growth mostly below about 0.91 (no sharp cut-off); inconclusive means no clear call, values can overlap the other calls; inactive means mostly above about 0.92. The list shows a part of the results.

Test: chemical genetic growth profiling, strain panel (AID 1159580);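 further: tested at 20 µM; growth read once vehicle control cultures reached saturation at 30 °C; 1 = growth at the plate median or of vehicle wells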
Settings: growth OD

Measured: normalized growth

CC(=O)OC1CCC2(C)C(CC(OC(C)=O)C3(C)C4=CC(=O)OC(c5ccoc5)C4(C)CCC23)C1(C)C (stereo unspecified)
inactive: S. cerevisiae deletion strains, locus YAL013W, strain DEP1, stronger effect = lower value 0.989 | S. cerevisiae deletion strains, locus YBR021W, strain FUR4, stronger effect = lower value 1.02 | S. cerevisiae deletion strains, locus YBR229C, strain ROT2, stronger effect = lower value 1 | S. cerevisiae deletion strains, locus YCL029C, strain bik1, stronger effect = lower value 0.995 | S. cerevisiae deletion strains, locus YDL035C, strain GPR1, stronger effect = lower value 0.972 | S. cerevisiae deletion strains, locus YDL074C, strain BRE1, stronger effect = lower value 0.791 | S. cerevisiae deletion strains, locus YDL101C, strain DUN1, stronger effect = lower value 0.995 | S. cerevisiae deletion strains, locus YDL134C, strain PPH21, stronger effect = lower value 0.989 | S. cerevisiae deletion strains, locus YDL185W, strain tfp1, stronger effect = lower value 0.963 | S. cerevisiae deletion strains, locus YDL192W, strain arf1, stronger effect = lower value 0.998 | S. cerevisiae deletion strains, locus YDR101C, strain arx1, stronger effect = lower value 1.01 | S. cerevisiae deletion strains, locus YDR150W, strain NUM1, stronger effect = lower value 0.98 | S. cerevisiae deletion strains, locus YDR162C, strain NBP2, stronger effect = lower value 1.01 | S. cerevisiae deletion strains, locus YDR318W, strain mcm21, stronger effect = lower value 0.992 | S. cerevisiae deletion strains, locus YDR388W, stronger effect = lower value 1 | S. cerevisiae deletion strains, locus YDR502C, strain sam2, stronger effect = lower value 1.01 | S. cerevisiae deletion strains, locus YEL061C, strain CIN8, stronger effect = lower value 1.01 | S. cerevisiae deletion strains, locus YER110C, stronger effect = lower value 1 | S. cerevisiae deletion strains, locus YER155C, strain BEM2, stronger effect = lower value 0.997 | S. cerevisiae deletion strains, locus YER167W, strain BCK2, stronger effect = lower value 0.994 | S. cerevisiae deletion strains, locus YGL078C, strain dbp3, stronger effect = lower value 0.993 | S. cerevisiae deletion strains, locus YGL086W, strain mad1, stronger effect = lower value 0.969 | S. cerevisiae deletion strains, locus YGL248W, strain PDE1, stronger effect = lower value 1.01 | S. cerevisiae deletion strains, locus YGR078C, strain PAC10, stronger effect = lower value 0.948 | S. cerevisiae deletion strains, locus YGR135W, strain pre9, stronger effect = lower value 1.04 | S. cerevisiae deletion strains, locus YGR229C, strain SMI1, stronger effect = lower value 0.986 | S. cerevisiae deletion strains, locus YGR252W, strain gcn5, stronger effect = lower value 0.961 | S. cerevisiae deletion strains, locus YHR030C, strain SLT2, stronger effect = lower value 0.998 | S. cerevisiae deletion strains, locus YHR079C, strain IRE1 (second series), stronger effect = lower value 0.972 | S. cerevisiae deletion strains, locus YHR094C, strain hxt1, stronger effect = lower value 0.989 | S. cerevisiae deletion strains, locus YHR129C, strain ARP1, stronger effect = lower value 1 | S. cerevisiae deletion strains, locus YHR200W, strain rpn10, stronger effect = lower value 1 | S. cerevisiae deletion strains, locus YIL066C, strain RNR3, stronger effect = lower value 0.973 | S. cerevisiae deletion strains, locus YIL073C, strain SPO22, stronger effect = lower value 0.882 | S. cerevisiae deletion strains, locus YIL125W, strain kgd1, stronger effect = lower value 1 | S. cerevisiae deletion strains, locus YIR030C, strain dcg1, stronger effect = lower value 1 | S. cerevisiae deletion strains, locus YJL095W, strain BCK1, stronger effect = lower value 1.01 | S. cerevisiae deletion strains, locus YJL134W, strain LCB3, stronger effect = lower value 1 | S. cerevisiae deletion strains, locus YJL168C, strain set2, stronger effect = lower value 1 | S. cerevisiae deletion strains, locus YJL187C, strain SWE1 (second series), stronger effect = lower value 0.994 | S. cerevisiae deletion strains, locus YJR043C, strain POL32, stronger effect = lower value 0.997 | S. cerevisiae deletion strains, locus YJR075W, strain HOC1, stronger effect = lower value 1.01 | S. cerevisiae deletion strains, locus YKL009W, strain mrt4, stronger effect = lower value 0.988 | S. cerevisiae deletion strains, locus YKL068W, stronger effect = lower value 0.982 | S. cerevisiae deletion strains, locus YKL085W, strain MDH1 (second series), stronger effect = lower value 0.994 | S. cerevisiae deletion strains, locus YKL085W, strain MDH1, stronger effect = lower value 0.994 | S. cerevisiae deletion strains, locus YKL190W, strain CNB1, stronger effect = lower value 0.977 | S. cerevisiae deletion strains, locus YKR001C, strain vps1, stronger effect = lower value 0.974 | S. cerevisiae deletion strains, locus YLR039C, strain RIC1, stronger effect = lower value 0.986 | S. cerevisiae deletion strains, locus YLR058C, strain SHM2, stronger effect = lower value 0.989 | S. cerevisiae deletion strains, locus YLR102C, strain apc9, stronger effect = lower value 0.995 | S. cerevisiae deletion strains, locus YLR262C, strain YPT6, stronger effect = lower value 0.954 | S. cerevisiae deletion strains, locus YLR268W, strain sec22, stronger effect = lower value 1.03 | S. cerevisiae deletion strains, locus YLR330W, strain CHS5, stronger effect = lower value 0.995 | S. cerevisiae deletion strains, locus YLR342W, strain FKS1 (second series), stronger effect = lower value 0.996 | S. cerevisiae deletion strains, locus YLR371W, strain rom2, stronger effect = lower value 0.983 | S. cerevisiae deletion strains, locus YLR418C, strain cdc73, stronger effect = lower value 1.01 | S. cerevisiae deletion strains, locus YML016C, strain PPZ1, stronger effect = lower value 1 | S. cerevisiae deletion strains, locus YML032C, strain rad52, stronger effect = lower value 0.986 | S. cerevisiae deletion strains, locus YML124C, strain tub3, stronger effect = lower value 1 | S. cerevisiae deletion strains, locus YMR078C, strain ctf18, stronger effect = lower value 1 | S. cerevisiae deletion strains, locus YMR223W, strain ubp8, stronger effect = lower value 0.99 | S. cerevisiae deletion strains, locus YMR263W, strain SAP30, stronger effect = lower value 0.982 | S. cerevisiae deletion strains, locus YMR307W, strain GAS1, stronger effect = lower value 0.924 | S. cerevisiae deletion strains, locus YNL067W, strain RPL9B, stronger effect = lower value 0.99 | S. cerevisiae deletion strains, locus YNL128W, strain TEP1, stronger effect = lower value 1 | S. cerevisiae deletion strains, locus YNL153C, strain GIM3, stronger effect = lower value 0.989 | S. cerevisiae deletion strains, locus YNL233W, strain BNI4, stronger effect = lower value 1 | S. cerevisiae deletion strains, locus YNL250W, strain rad50, stronger effect = lower value 0.985 | S. cerevisiae deletion strains, locus YNL271C, strain bni1, stronger effect = lower value 1 | S. cerevisiae deletion strains, locus YNL298W, strain CLA4, stronger effect = lower value 1.01 | S. cerevisiae deletion strains, locus YNL307C, strain MCK1, stronger effect = lower value 0.995 | S. cerevisiae deletion strains, locus YNL322C, strain KRE1, stronger effect = lower value 0.992 | S. cerevisiae deletion strains, locus YNR052C, strain pop2, stronger effect = lower value 0.999 | S. cerevisiae deletion strains, locus YOL006C, strain TOP1, stronger effect = lower value 0.937 | S. cerevisiae deletion strains, locus YOL012C, strain htz1 1.25 | S. cerevisiae deletion strains, locus YOL147C, strain pex11, stronger effect = lower value 0.995 | S. cerevisiae deletion strains, locus YOR061W, strain CKA2, stronger effect = lower value 0.996 | S. cerevisiae deletion strains, locus YOR069W, strain VPS5, stronger effect = lower value 0.998 | S. cerevisiae deletion strains, locus YOR136W, strain idh2, stronger effect = lower value 1 | S. cerevisiae deletion strains, locus YOR144C, strain elg1, stronger effect = lower value 0.994 | S. cerevisiae deletion strains, locus YOR184W, strain ser1, stronger effect = lower value 0.976 | S. cerevisiae deletion strains, locus YOR316C, strain cot1, stronger effect = lower value 1 | S. cerevisiae deletion strains, locus YPL055C, strain LGE1, stronger effect = lower value 0.908 | S. cerevisiae deletion strains, locus YPL241C, strain CIN2, stronger effect = lower value 0.987 | S. cerevisiae deletion strains, locus YPR119W, strain clb2, stronger effect = lower value 1 | S. cerevisiae deletion strains, locus YPR141C, strain kar3, stronger effect = lower value 0.998 | S. cerevisiae deletion strains, locus YPR163C, strain tif3, stronger effect = lower value 0.999 | S. cerevisiae deletion strains, locus YPR167C, strain met16, stronger effect = lower value 1 | S. cerevisiae deletion strains, strain wtn01, stronger effect = lower value 0.999 | S. cerevisiae strains, strain wild type, stronger effect = lower value 0.996
